Source: PubChem BioAssay
VP16 counter: VP16 counterscreen qHTS for inhibitors of ROR gamma transcriptional activity; Drosophila S2 Gal4-VP16 UAS-luciferase, luminescence, 20 h; 310,000 tested, 3.5% active; Potency, µM (titrated, usually from 53.6 µM), without a hit: top-dose activity, negative = inhibition, most hits filed as inhibitors;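 further: Gal4-VP16 expression switched on by copper sulfate through the metallothionein promoter; potency means the concentration at half of the fitted maximal effect; on the % scale 0 is the no-effect control and ±100 the full control effect; nearly all actives have a fitted effect of over 50% in size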
RORgamma inh: qHTS for inhibitors of ROR gamma transcriptional activity. Potency, µM (series often up to 53.6 µM), for inactives: top-dose activity change, negative = inhibition, most hits filed as inhibitors. Drosophila S2 Gal4-RORgamma UAS-luciferase reporter, 20 h. 310,000 tested, 5.4% active; further: potency means the concentration at half of the fitted maximal effect; on the % scale 0 is the no-effect control and ±100 the full control effect; nearly all actives have a fitted effect of over 60% in size
Target sequence (P51450 whole entry, looked up, the tested form may be a part): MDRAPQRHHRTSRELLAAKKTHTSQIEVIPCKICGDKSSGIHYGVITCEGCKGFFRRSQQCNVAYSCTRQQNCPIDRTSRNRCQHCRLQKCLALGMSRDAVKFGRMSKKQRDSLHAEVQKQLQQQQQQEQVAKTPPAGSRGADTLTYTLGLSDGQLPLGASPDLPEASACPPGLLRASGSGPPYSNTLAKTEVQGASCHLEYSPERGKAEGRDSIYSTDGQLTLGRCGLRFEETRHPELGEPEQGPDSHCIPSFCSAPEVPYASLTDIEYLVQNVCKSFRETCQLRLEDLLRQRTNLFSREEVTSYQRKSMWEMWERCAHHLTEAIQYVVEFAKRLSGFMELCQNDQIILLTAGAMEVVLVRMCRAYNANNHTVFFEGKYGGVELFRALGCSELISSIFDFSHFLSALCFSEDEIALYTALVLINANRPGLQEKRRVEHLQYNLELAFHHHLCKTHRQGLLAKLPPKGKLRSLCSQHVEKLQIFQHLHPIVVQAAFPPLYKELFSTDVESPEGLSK
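Compounds are pin-transferred onto Drosophila Schneider cells expressing a copper-inducible Gal4–ROR gamma transactivation domain fusion. After 1 hr, copper sulfate is added to 700 uM final; luciferase is read 20 hr later.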
SW480 rerep: A quantitative high throughput screen for small molecules that induce DNA re-replication in SW480 colon adenocarcinoma cells; SW480 DNA re-replication, Hoechst DNA content imaging, 48 h; Potency, µM (titrated, usually from 46.1 µM), for the others: at the highest dose re-replication activation, most hits filed as activators; 340,000 tested, 1.8% active; further: potency means the concentration at half of the fitted maximal effect; % of control where 0% means no effect; nearly all actives have a fitted effect of over 55% in size
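Compounds, transferred as 23 nL by pin tool, were incubated with cells for 48 hr; DNA content per nucleus was then quantified by Hoechst staining and fluorescence plate imaging.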
IL-1B inflam inh: qHTS for Inhibitors of Inflammasome Signaling: IL-1-beta AlphaLISA Primary Screen; THP-1 LPS/ATP IL-1B secretion, AlphaLISA, 16 h; hits give low values; activity change, % at 57.5 µM; 360,000 tested, 4.7% active; AID 743279, 2014; in the data active means activity change below about -50%; inconclusive means mostly about -30% to -49%; further: on the % scale 0 is the no-effect control and ±100 the full control effect
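THP-1 cells pretreated 1 hr with compounds (up to 57.5 uM final), then stimulated with LPS (250 ng/mL final) plus ATP (1.25 mM final); secreted IL-1B measured by AlphaLISA after 16 hr, decreased signal indicating inhibition.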
MCF10A rereplic: A quantitative high throughput screen for small molecules that induce DNA re-replication in MCF 10a normal breast cells | MCF 10A DNA re-replication, Hoechst nuclear intensity, 48 h | Potency, µM (titrated, usually from 46.1 µM), without a hit: at the highest dose activity, positive = re-replication, most hits filed as activators | 350,000 tested, 2.9% active; further: potency means the concentration at half of the fitted maximal effect; % of control where 0% means no effect; nearly all actives have a fitted effect of over 50% in size
Active calls of the source: *; ? = inconclusive; / = not tested or not shown; ! = a repeat was not active; [ ] = dose if it differs, or a comment. This is a sample that favours compounds with a hit; in the whole collection about 11% have one here. Unless noted, the call rests on the fitted dose curve; in most records, active means well fitted curve in the direction sought with a large enough effect; inconclusive means small, poorly fitted or top-dose-only effect, or another doubt; inactive means no such curve, though single readings can be large; an effect the other way counts as inactive or inconclusive.

SMILES | VP16 counter | RORgamma inh | SW480 rerep | IL-1B inflam inh | MCF10A rereplic
Cc1ccc(N(C)S(=O)(=O)c2cccc(C(=O)Nc3nc4ccccc4[nH]3)c2)cc1 | 1.12µM* | 1.26µM* | ? | ? | ?
O=C(CCc1c[nH]c2ccccc12)N1CCN(S(=O)(=O)c2ccc([N+](=O)[O-])cc2)CC1 | / | / | / | 10.8 | /
Cc1cc(C)n(-c2nc3ccccc3c(=O)n2OCc2ccc(F)cc2)n1 | ? | ? | 6.0% | 8.7 | 1.8%
Nc1c(C(=O)O)sc2nc3c(cc12)CCCC3 | -9.5% | -21.6% | -9.8% | 55.1 | 0.5%
COc1ccc(C(=O)Nc2nc3ccccc3s2)cc1 | ? | 5.01µM* | 10.3% | -11.5 | 11.9%
Fc1ccc(-[n+]2nc(Nc3ccccc3)sc2-c2ccc(OCc3ccccc3)cc2)cc1 | -15.0% | -38.3% | 0.3% | 1.5 | 1.3µM*
Cc1ccc(S(=O)(=O)N(C)c2ccc(C(=O)N3CCN(Cc4ccc5c(c4)OCO5)CC3)cc2)cc1 | ? | -22.2% | 6.5% | -72.7* | ?
C/C(=N\N1C(=O)c2ccccc2NC1c1ccccc1)c1ccccc1O (stereo unspecified) | 2.82µM* | 0.562µM* | ? | 7.0 | 4.3%
Cc1cc(Nc2ccc(Cl)cc2)nc(-c2ccccc2O)n1 | 18.8% | 39.7% | ? | -22.6 | ?
Cc1csc(NC(=O)COCC(=O)O)c1-c1nc2ccccc2s1 | -27.5% | -8.9% | -64.9% | -24.7 | ?
COc1ccc(NC(=O)CN2C(=O)C(=O)N(C3CCCC3)C2=O)c(OC)c1 | / | / | -1.0% | 7.4 | -3.7%
CCOC(=O)c1c(C)[nH]c(C(=O)OCC(O)=C(C#N)c2nc3ccccc3[nH]2)c1C | / | / | ? | 37.8 | 13µM*
CN(Cc1cccs1)C(=O)CNC(=O)c1ccco1 | 18.0% | 20.4% | -3.2% | 2.5 | 7.4%
Cc1nn(Cc2ccccc2Cl)c2sc(C(=O)NC(C)(C)C)cc12 | 4.5% | -9.8% | ? | 5.4 | ?
Cc1ccc(NCC(=O)N/N=C\c2ccc([N+](=O)[O-])o2)cc1 | ? | ? | -4.1% | -63.7* | 4.9%
CCCn1c(=S)[nH]c2cc(C(=O)N3CCN(C)CC3)ccc2c1=O | / | / | / | 38.5 | /
O=C(O)CN1C(=O)/C(=C\c2cc(Br)ccc2OCc2ccccc2Cl)SC1=S | -5.4% | -4.1% | -7.8% | 52.1 | ?
COC(=O)c1ccc(OCC(=O)NC2CCCCCC2)cc1 | -1.8% | ? | -2.7% | -4.3 | 10.7%
Cc1cc(C)n(-c2nc3ccccc3c(=O)n2OCC(=O)OCc2ccccc2)n1 | 2.51µM* | 0.562µM* | ? | 73.4 | 7.8%
COc1ccc(Cn2cnc3c(N)c(C)c(C)cc32)cc1 | -14.7% | -26.7% | -3.1% | -1.3 | 2.2%
COc1ccc(NC(=S)NCC(c2cccnc2)N2CCOCC2)cc1 (stereo unspecified) | 9.4% | -1.0% | -3.4% | 3.9 | -4.1%
Fc1cccc(NC(=S)NC2CCCCCCC2)c1 | 7.08µM* | 3.55µM* | 7.8% | ? | ?
C/C(CCN1CCc2nc(-c3ccccc3)c(-c3ccccc3)cc2C1)=N\OC[C@@H](O)[C@@H]1O[C@@H]2OC(C)(C)O[C@@H]2[C@H]1O | -9.2%[10 µM] | -25.4%[10 µM] | / | / | /
COc1ccc(OC)c(NC(=O)CN(Cc2ccccc2)S(C)(=O)=O)c1 | -5.5% | 7.3% | -31.0% | -0.7 | 1.03µM*
COc1ccc(/C=N/OCC(=O)Nc2nc3ccccc3s2)cc1OC | ? | 1.8% | 2.1% | -50.3* | -1.5%
SMILES | VP16 counter | RORgamma inh | SW480 rerep | IL-1B inflam inh | MCF10A rereplic
O=C(NC(=S)Nc1nc(-c2ccc(Br)cc2)cs1)c1ccco1 | 8.3% | 2.82µM* | -4.5% | 7.4 | 46.5%
CCOC1=C2CN(S(=O)(=O)c3ccc(C)cc3)[C@@H](c3ccccc3)C[C@H]2[C@H]2C(=O)N(c3ccccc3)C(=O)[C@H]2C1 | / | / | / | -7.9 | /
COc1ccc(/C=N/NC(=O)CSc2nnc(C)n2-c2ccccc2)c(OC)c1OC | 0.3% | 43.4% | 13.4% | -9.8 | -0.7%
COc1ccc(S(=O)(=O)N(CCCN2CCCC2=O)Cc2cc3c(C)cc(C)cc3[nH]c2=O)cc1 | 2.3% | 30.7% | 6.8% | -54.2* | 2.8%
Cc1ccc(NC2CCCCC2NS(=O)(=O)c2ccccc2)c(C)c1 (stereo unspecified) | -22.7% | ? | 25.7% | 18.9 | 7.2%
Cc1csc(NC(=O)c2cc3c(s2)-c2ccccc2OC3)n1 | -17.6% | 40.9% | 19.0% | 32.5 | 14.6µM*
CCOC(=O)C1=C(C)NC(=S)NC1c1ccco1 (stereo unspecified) | -4.2% | -38.9% | ? | -8.5 | ?
CC1=CC(C)(C)Nc2ccc(OC(=O)C(C)N3C(=O)c4ccccc4C3=O)cc21 (stereo unspecified) | 11.2µM* | ? | 3.66µM* | 0.0 | ?
C[C@@H]1CCCCO[C@@H](CN(C)CC2CC2)[C@@H](C)CN([C@H](C)CO)C(=O)c2cc(N(C)C)ccc2O1 | / | / | / | 15.8 | /
N#CCC(=O)Nc1nc(-c2ccc3c(c2)OCCO3)cs1 | 3.2% | 11.1% | ? | -4.2 | 23.1µM*
Cc1oc(C(C)(C)C)cc1C(=O)N1CCN(c2ncccc2C(F)(F)F)CC1 | -5.9% | 30.2% | 0.5%[9.22 µM] | -6.1 | -5.7%
C=C1N(C)c2cc([N+](=O)[O-])c(N)cc2C1(C)C | -3.1% | 4.7% | 2.5% | -53.2* | ?
COC1=C(OC)C(=O)C(Sc2ccc3ccccc3c2)=CC1=O | / | / | 18.4µM* | -104.3* | 5.8µM*
O=C(N/N=C/c1cc(Cl)cc([N+](=O)[O-])c1O)c1cc(-c2ccccn2)nc2ccccc12 | 10µM* | 5.62µM* | ? | 130.6 | 6.5%
O=[N+]([O-])c1cccc(-c2n[nH]c(=S)n2Cc2ccccc2)c1 | ? | 7.08µM* | 1.4% | 23.2 | 20.5%
Cc1nc2c(C)cccc2cc1C(=O)N/N=C/c1cccnc1 | 3.1% | 41.4% | -1.4% | -66.9* | 11.7%
CC(C)[C@H](NC(=O)N1CCC(Cc2ccccc2)CC1)C(=O)O | 2.0% | 1.4% | -15.3% | 0.0 | -3.7%
CN(CC1CCN(CCc2cccc(C(F)(F)F)c2)CC1)C(=O)c1ccc(F)cc1 | 2.3% | ? | 3.9% | ? | 10.4%
CC(=O)c1cccc(-c2ccnc3c2CC(C(=O)Nc2ccc(F)c(Cl)c2)O3)c1 (stereo unspecified) | / | / | / | -25.0 | /
NCC(=O)N[C@@H](CCCN=C(N)N)C(=O)NCC(=O)N[C@@H](CCC(=O)O)C(=O)N[C@@H](CO)C(=O)O | -8.5% | -2.7% | / | / | /
CCNC(=S)N/N=C/c1sc(N2CCCCC2)nc1-c1cccs1 | 17.8µM* | ? | ? | 0.0 | ?
Cc1ccc(C)c(NC(=S)NC(NC(=O)/C=C/c2ccccc2)C(Cl)(Cl)Cl)c1 (stereo unspecified) | 11.2µM* | 5.01µM* | ? | ? | 2.91µM*
O=C(CSc1nnc(-c2cccnc2)n1-c1ccccc1)Nc1ccccc1 | 12.7% | -14.5% | 4.3% | -10.1 | 8.4%
